Data published in PubChem BioAssay (Tox21).
Results filed as inconclusive are left out. Active and inactive are the calls of the source. Unless noted, calls follow the shape of the dose curve; as a rule, active = well fitted curve in the direction sought with a large enough effect in the repeat runs; inconclusive = weak or mixed curves; inactive = no such curve, though single readings can be large; an effect the other way counts as inactive or inconclusive.

Assays:
[1] = A CellTox Green Cytotoxicity Assay to monitor cytotoxicity in HepG2 cells - 8 hour (AID 1224890); also: nearly all actives have a fitted effect of over 45% in size
How it was run: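 Cytotoxicity was tracked as dead-cell DNA fluorescence in HepG2 cells treated with test compounds at 37 C; each time-point value comes from one kinetic series spanning 0, 8, 16, 24, 32 and 40 h.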

[2] = qHTS assay to identify small molecule antagonists of the androgen receptor (AR) signaling pathway using the MDA cell line in the presence of 0.5 nM R1881 - cell viability counter screen (AID 1259242); also: nearly all actives have a fitted effect of over 45% in size
How it was run: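 Cells seeded at 3,000/well and allowed 5 hr at 37C, 0% CO2 before compound transfer and R1881 (0.5 nM final) addition; 16 hr later, live-cell protease fluorescence indicated cytotoxicity.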

[3] = biological target: Estrogen receptor (Homo sapiens) (UniProt P03372); assay: qHTS assay to identify small molecule antagonists of the estrogen receptor alpha (ER-alpha) signaling pathway using the BG1 cell line in the presence of 0.1 nM 17-beta-estradiol (AID 1259244); also: nearly all actives have a fitted effect of over 50% in size
Estrogen receptor (Homo sapiens), sequence (P03372 whole entry, looked up): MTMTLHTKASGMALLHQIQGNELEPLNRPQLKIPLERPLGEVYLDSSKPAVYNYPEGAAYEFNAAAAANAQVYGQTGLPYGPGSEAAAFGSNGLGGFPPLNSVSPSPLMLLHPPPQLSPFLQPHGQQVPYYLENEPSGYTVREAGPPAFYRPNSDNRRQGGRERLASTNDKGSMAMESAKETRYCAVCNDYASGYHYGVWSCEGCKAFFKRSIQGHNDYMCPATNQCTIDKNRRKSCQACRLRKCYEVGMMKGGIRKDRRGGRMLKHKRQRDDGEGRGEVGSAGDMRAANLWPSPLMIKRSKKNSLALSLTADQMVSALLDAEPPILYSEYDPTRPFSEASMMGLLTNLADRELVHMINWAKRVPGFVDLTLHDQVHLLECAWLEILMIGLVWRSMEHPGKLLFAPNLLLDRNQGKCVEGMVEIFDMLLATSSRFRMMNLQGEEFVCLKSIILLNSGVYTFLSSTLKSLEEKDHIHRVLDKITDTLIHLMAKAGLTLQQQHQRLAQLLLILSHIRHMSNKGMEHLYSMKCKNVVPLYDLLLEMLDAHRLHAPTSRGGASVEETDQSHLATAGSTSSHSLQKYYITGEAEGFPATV
How it was run: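 Luciferase signal from VM7Luc4E2 ERE-reporter cells, co-dosed with test compound and 0.1 nM final 17beta-estradiol for 22 h, read with ONE-Glo.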

[4] = qHTS assay to identify small molecule phospholipidosis (PLD) inducers (AID 1259344; active = well fitted curve in the direction sought with a large enough effect; an effect the other way counts as inactive or inconclusive; also: potency is read from the fitted curve at half-maximal effect)
How it was run: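 After 4 h attachment on collagen I, HepG2 cells were dosed with compound alongside LipidTOX Red, kept 24 h at 37 C, fixed, and imaged for lamellar phospholipid pits.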

[5] = qHTS assay to identify small molecule HDAC inhibitors (AID 1259364); also: potency is read from the fitted curve at half-maximal effect;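 also: wild-type HCT-116 cells with endogenous class I/II HDAC activity; nearly all actives have a fitted effect of over 45% in size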; as to activity change, negative = inhibition: top concentration of the series differs between compounds
How it was run: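 HCT-116 wt cells, 1,500/well, overnight attach. Compounds (DMSO) 2 h, 37 °C. HDAC-Glo I/II, 30 min RT. Luminescence.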

[6] = qHTS assay to identify small molecule HDAC inhibitors - cell viability counter screen (AID 1259365); also: series mostly up to about 92 µM; nearly all actives have a fitted effect of over 50% in size
How it was run: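 Viability readout: CellTiter-Glo luminescence. Wild-type HCT-116 cells, 2hr compound treatment following overnight attachment at 37 C.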

[7] = qHTS assay to identify small molecule agonists of the sonic hedgehog signaling (Shh) pathway - cell viability counter screen (AID 1259366); also: nearly all actives have a fitted effect of over 50% in size
How it was run: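 Viability measured fluorometrically (CellTiter-Fluor, 1hr, 37C) in 3T3 Gli1-Luc reporter cells after 23hr compound exposure within a 24hr incubation at 37C/5% CO2.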

[8] = qHTS assay to identify small molecule antagonists of the sonic hedgehog signaling (Shh) pathway - cell viability counter screen (AID 1259367); also: nearly all actives have a fitted effect of over 55% in size
How it was run: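 Conditioned medium drove Shh signaling in 3T3 Gli1-Luc cells exposed to compounds at 37C and 5% CO2. Viability was determined from CellTiter-Fluor fluorescence, with reagent incubated 1 hr after 23 hr of treatment.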

[9] = qHTS assay to identify small molecule agonists of the sonic hedgehog signaling (Shh) pathway (AID 1259368; calls by dose curve;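 also: NIH/3T3-derived 3T3Gli1-Luc cells carrying a stable Gli1-driven firefly luciferase reporter; series mostly up to about 92 µM; nearly all actives have a fitted effect of over 15% in size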)
How it was run: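 Following a 24 hr incubation with DMSO-dissolved compounds at 37 C, 5% CO2, Gli1-Luc NIH/3T3-derived cells received luciferase reagent for 30 min at room temperature prior to luminescence measurement.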

[10] = qHTS assay to identify small molecule antagonists of the sonic hedgehog signaling (Shh) pathway (AID 1259369; calls by dose curve; also: nearly all actives have a fitted effect of over 45% in size; also: potency is read from the fitted curve at half-maximal effect)
How it was run: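 Read-out is luminescence from a firefly luciferase gene controlled by the Gli1 response element, in 3T3Gli1-Luc cells pre-incubated 4hr then exposed to compounds and conditioned medium for 24hr.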

[11] = biological target: Estrogen receptor beta (Homo sapiens) (UniProt Q92731); assay: qHTS assay to identify small molecule agonists of the estrogen receptor beta (ER-beta) signaling pathway (AID 1259377; active = well fitted activation curve with a large enough effect in the signal ratio in the repeat runs, not every such curve was filed as active; the % refers to the signal ratio)
Estrogen receptor beta (Homo sapiens), sequence (Q92731 whole entry, looked up): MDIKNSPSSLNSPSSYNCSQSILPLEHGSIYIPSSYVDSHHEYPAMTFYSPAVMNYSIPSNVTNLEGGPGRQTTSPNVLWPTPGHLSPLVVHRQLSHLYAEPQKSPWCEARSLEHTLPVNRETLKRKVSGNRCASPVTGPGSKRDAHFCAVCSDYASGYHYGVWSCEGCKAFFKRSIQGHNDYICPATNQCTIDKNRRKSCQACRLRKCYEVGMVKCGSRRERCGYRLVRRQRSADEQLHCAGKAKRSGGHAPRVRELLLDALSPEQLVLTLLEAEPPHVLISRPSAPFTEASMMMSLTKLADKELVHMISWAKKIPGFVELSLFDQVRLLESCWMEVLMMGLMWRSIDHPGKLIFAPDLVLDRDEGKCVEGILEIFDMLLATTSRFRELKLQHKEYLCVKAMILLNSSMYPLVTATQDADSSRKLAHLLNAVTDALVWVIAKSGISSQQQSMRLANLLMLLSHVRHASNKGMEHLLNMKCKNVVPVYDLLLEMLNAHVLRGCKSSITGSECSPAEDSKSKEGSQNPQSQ
How it was run: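 A UAS-controlled beta-lactamase reporter in ER-beta-UAS-bla HEK293T cells reports receptor activation. Compounds act for 16 hr at 37C in 2% charcoal-stripped serum, and a FRET substrate is read by fluorescence after 2 hours.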

[12] = biological target: Estrogen receptor beta (Homo sapiens) (UniProt Q92731); assay: qHTS assay to identify small molecule antagonists of the estrogen receptor beta (ER-beta) signaling pathway (AID 1259378; active = well fitted inhibition curve with a large enough effect in the signal ratio in the repeat runs, not every such curve was filed as active; the % refers to the signal ratio)
How it was run: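 ER-beta-UAS-bla HEK293T (GripTite) cells in 2% charcoal-stripped FBS medium were preincubated 6 hr at 37C, dosed with compound, then stimulated with 1 nM E2 (final) for 16 hr; beta-lactamase reporter read by B/G FRET fluorescence after 2 hr substrate loading.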

[13] = qHTS assay to identify small molecule agonists of the androgen receptor (AR) signaling pathway in the presence of an antagonist - cell viability counter screen (AID 1259379);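 also: MDA-kb2 human breast cancer cells carrying an MMTV luciferase reporter; series mostly up to about 92 µM; nearly all actives have a fitted effect of over 25% in size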
How it was run: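 Each compound was tested at 15 concentrations on MDA-kb2 cells in the presence of 3.0uM nilutamide. Viability was measured by CellTiter-Fluor fluorescence after a 16 hr incubation at 37C in a CO2-free atmosphere.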

[14] = qHTS assay to identify small molecule antagonists of the estrogen receptor beta (ER-beta) signaling pathway - cell viability counter screen (AID 1259382); also: series mostly up to about 92 µM; nearly all actives have a fitted effect of over 55% in size
How it was run: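 CellTiter-Glo ATP luminescence measured after the LiveBLAzer read in the same wells; ER-beta-UAS-bla HEK293T cells, 16 hr compound treatment with 1nM 17-beta-estradiol agonist at 37C, 5% CO2.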

[15] = biological target: Estrogen receptor (Homo sapiens) (UniProt P03372); assay: qHTS assay to identify small molecule agonists of the estrogen receptor alpha (ER-alpha) signaling pathway in the presence of an antagonist (AID 1259383; calls by dose curve; also: top concentration of the series differs between compounds; nearly all actives have a fitted effect of over 15% in size)
How it was run: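 Luminescent ERE-luciferase reporter, VM7Luc4E2 cells (endogenous ER-alpha); 10.0nM ICI-182,780 final; 15-point compound titration; 22hr at 37C; ONE-Glo, 30min RT.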

[16] = qHTS assay to identify small molecule antagonists of the estrogen receptor alpha (ER-alpha) signaling pathway using the BG1 cell line in the presence of 0.1 nM 17-beta-estradiol - cell viability counter screen (AID 1259241); also: nearly all actives have a fitted effect of over 40% in size
How it was run: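 The cell line endogenously expresses full-length ER-alpha and carries four EREs driving luciferase. Cells are cultured 5 days hormone-free, treated 22 hr with compounds and 0.1 nM estradiol, then viability is read by fluorescence.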

[17] = qHTS assay to identify small molecule agonists of the estrogen receptor beta (ER-beta) signaling pathway - cell viability counter screen (AID 1259380); also: nearly all actives have a fitted effect of over 30% in size
How it was run: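 Compounds dissolved in DMSO were pin-transferred onto ER-beta-UAS-bla HEK293T cells that had settled 6 hr, and exposure ran 16 hr at 37C. Following the reporter read, CellTiter-Glo luminescence after 30 min at room temperature indicated cytotoxicity.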

[18] = biological target: Androgen receptor (Homo sapiens) (UniProt P10275); assay: qHTS assay to identify small molecule antagonists of the androgen receptor (AR) signaling pathway using the MDA cell line in the presence of 0.5 nM R1881 (AID 1259243); also: nearly all actives have a fitted effect of over 50% in size
Androgen receptor (Homo sapiens), sequence (P10275 whole entry, looked up): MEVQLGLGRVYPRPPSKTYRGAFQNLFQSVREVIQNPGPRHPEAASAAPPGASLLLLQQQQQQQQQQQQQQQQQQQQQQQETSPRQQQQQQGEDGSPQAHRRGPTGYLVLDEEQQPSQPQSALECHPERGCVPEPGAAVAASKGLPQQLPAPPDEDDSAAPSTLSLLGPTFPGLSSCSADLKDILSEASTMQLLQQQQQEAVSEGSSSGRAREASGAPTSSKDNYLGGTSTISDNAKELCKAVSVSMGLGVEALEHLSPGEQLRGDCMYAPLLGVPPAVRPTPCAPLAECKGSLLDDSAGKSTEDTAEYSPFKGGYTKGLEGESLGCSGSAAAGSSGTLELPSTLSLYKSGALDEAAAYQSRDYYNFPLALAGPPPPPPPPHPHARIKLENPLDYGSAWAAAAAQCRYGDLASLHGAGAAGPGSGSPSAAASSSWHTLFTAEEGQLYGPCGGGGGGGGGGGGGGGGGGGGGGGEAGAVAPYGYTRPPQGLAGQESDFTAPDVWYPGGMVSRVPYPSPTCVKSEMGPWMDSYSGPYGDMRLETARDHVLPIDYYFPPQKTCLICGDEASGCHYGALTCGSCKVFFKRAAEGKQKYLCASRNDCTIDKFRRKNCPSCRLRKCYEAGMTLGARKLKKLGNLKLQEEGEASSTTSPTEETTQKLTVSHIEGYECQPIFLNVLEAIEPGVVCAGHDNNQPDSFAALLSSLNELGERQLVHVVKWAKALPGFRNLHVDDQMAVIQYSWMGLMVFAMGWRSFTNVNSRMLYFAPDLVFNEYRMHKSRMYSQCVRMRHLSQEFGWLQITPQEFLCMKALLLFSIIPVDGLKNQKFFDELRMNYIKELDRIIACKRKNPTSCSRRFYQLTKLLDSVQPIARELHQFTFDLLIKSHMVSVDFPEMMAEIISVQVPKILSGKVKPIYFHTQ
How it was run: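 Luminescence from an AR/GR-responsive MMTV-luciferase construct in MDA-kb2 breast carcinoma cells, read 30 min after ONE-Glo, following 16 hr co-treatment with compounds and 0.5 nM R1881.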

[19] = biological target: Androgen receptor (Homo sapiens) (UniProt P10275); assay: qHTS assay to identify small molecule agonists of the androgen receptor (AR) signaling pathway in the presence of an antagonist (AID 1259381; calls by dose curve; also: nearly all actives have a fitted effect of over 15% in size)
How it was run: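 Plated MDA-kb2 cells (3,000/well) were pre-incubated 5hr, given nilutamide (3.0uM final) or buffer, then dosed with compounds in DMSO at 15 concentrations. Luciferase activity was quantified by luminescence after 16hr at 37C.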

[20] = qHTS assay to identify small molecule agonists or antagonists of the thyroid stimulating hormone receptor (TSHR) signaling pathway - wild type cell line counter screen (AID 1259384; calls by dose curve)
How it was run: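 Wild-type HEK293 cells were plated 18 h at 37 C/5% CO2, pin-dosed with compound plus Ro20-1724 medium, held 30 min at room temperature, then given cAMP-d2 and anti-cAMP-cryptate; fluorescence was read after 1 h. Fifteen concentrations, triplicate.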
% is scaled to controls: 0 for no effect and ±100 for the full control effect.

Cc1c(C)n(CCN(C)C)c2ccc(C(=O)OCCN(C)C)cc12
inactive: Potency [1] | outcome [2] | outcome [3] | Potency [5] | outcome [6] | Potency [7] | outcome [8] | Potency [9] | Potency [10] | outcome [11] | Potency [12] | Potency [13] | Potency [14] | Potency [15]
active: Potency [4] 11.2 µM

C1C2OC2C2C1C1CC2C2OC12 (stereo unspecified)
inactive: Potency [1] | outcome [16] | outcome [2] | Potency [5] | Potency [7] | outcome [8] | Potency [9] | Potency [13] | Potency [17] | Potency [14]

CCCCNc1ccccc1
inactive: outcome [16] | outcome [2] | Potency [18] | outcome [3] | Potency [5] | outcome [6] | Potency [7] | outcome [8] | Potency [9] | Potency [12] | Potency [13] | Potency [17] | Potency [19] | Potency [14] | Potency [15] | outcome [20]

NC(=S)Nc1cccc2ccccc12
inactive: cytotoxicity increase [1] 0.879% [at 6.97 µM] | activity change, negative = cytotoxicity [16] 7.82% [at 8.39 µM] | viability change, negative = cytotoxic [2] 0.661% [at 8.39 µM] | activity change, negative = inhibition [5] 2.32% [at 8.39 µM] | viability change, negative = cytotoxic [7] -0.646% [at 8.39 µM] | viability change, negative = cytotoxic [8] 0.784% [at 8.39 µM] | activity change [9] -0.099% [at 8.39 µM, hits give high values] | activity change, negative = inhibition [10] 0.0462% [at 8.39 µM] | activation [11] -0.309% [at 8.39 µM] | activity, negative = inhibition [12] -5.64% [at 8.39 µM] | activity change, negative = cytotoxicity [13] -0.514% [at 8.39 µM] | activity change, negative = cytotoxicity [17] -0.0461% [at 8.39 µM] | activity change, negative = cytotoxicity [14] 8.83% [at 8.39 µM] | cAMP activity change [20] 4.82% [at 8.39 µM]

CCCc1ccccc1O
inactive: Potency [1] | outcome [16] | outcome [2] | Potency [5] | outcome [6] | Potency [7] | outcome [8] | Potency [9] | outcome [11] | Potency [12] | Potency [13] | Potency [17] | Potency [14] | outcome [20]

Cc1ccccc1C(=O)O
active: Potency [5] 30.1 µM
inactive: Potency [1] | outcome [16] | outcome [2] | outcome [6] | Potency [7] | Potency [9] | Potency [10] | outcome [11] | Potency [13] | Potency [17] | Potency [14]

Cn1cnc2c(=O)[nH]c(N)nc21
inactive: Potency [1] | outcome [16] | outcome [2] | Potency [5] | Potency [7] | outcome [8] | Potency [9] | Potency [10] | outcome [11] | Potency [12] | Potency [13] | Potency [17] | Potency [14] | outcome [20]

N#CC1(O)CCCCC1
active: Potency [10] 12.3 µM
inactive: Potency [1] | outcome [16] | outcome [2] | Potency [5] | outcome [6] | Potency [9] | outcome [11] | Potency [12] | Potency [13] | Potency [17] | Potency [14] | outcome [20]

C=CC(=O)OCCCCCC
inactive: Potency [1] | outcome [16] | outcome [2] | Potency [5] | outcome [6] | Potency [7] | outcome [8] | Potency [9] | Potency [13] | Potency [17] | Potency [14] | outcome [20]

O=C(O)CCNC(=O)c1ccc(N=Nc2ccc(O)c(C(=O)O)c2)cc1
inactive: Potency [1] | outcome [2] | outcome [3] | Potency [4] | Potency [5] | outcome [6] | outcome [8] | Potency [9] | Potency [10] | outcome [11] | Potency [12] | Potency [17] | Potency [14] | Potency [15] | outcome [20]

N[C@@H](CS)C(=O)O
inactive: Potency [1] | outcome [16] | outcome [2] | Potency [5] | outcome [6] | Potency [7] | outcome [8] | Potency [9] | Potency [10] | Potency [13] | Potency [17] | Potency [14] | outcome [20]

COc1ccc(NC(C)=O)cc1
inactive: outcome [16] | outcome [2] | Potency [18] | Potency [5] | Potency [7] | outcome [8] | Potency [9] | Potency [10] | outcome [11] | Potency [12] | Potency [13] | Potency [17] | Potency [19] | Potency [14] | outcome [20]

CCN1CCCC(OC(=O)C(c2ccccc2)c2ccccc2)C1 (stereo unspecified)
inactive: outcome [16] | outcome [2] | outcome [3] | Potency [4] | Potency [5] | outcome [6] | Potency [7] | outcome [8] | Potency [9] | Potency [10] | outcome [11] | Potency [12] | Potency [13] | Potency [14] | Potency [15] | outcome [20]

CCCCOCC(C)OCC(C)O (stereo unspecified)
inactive: outcome [16] | outcome [2] | outcome [3] | Potency [5] | outcome [6] | Potency [7] | outcome [8] | Potency [9] | Potency [10] | outcome [11] | Potency [12] | Potency [13] | Potency [17] | Potency [14] | Potency [15]

CNc1ncnc2nc[nH]c12
inactive: outcome [16] | outcome [2] | outcome [3] | Potency [5] | outcome [6] | Potency [7] | outcome [8] | Potency [9] | Potency [10] | Potency [13] | Potency [17] | Potency [14] | Potency [15] | outcome [20]

CC(=O)O[C@H](CC(=O)[O-])C[N+](C)(C)C
inactive: outcome [16] | outcome [2] | outcome [3] | Potency [5] | outcome [6] | Potency [7] | outcome [8] | Potency [9] | Potency [13] | Potency [17] | Potency [14] | Potency [15] | outcome [20]

CCOC(=O)Cn1c(=O)sc2cccc(Cl)c21
inactive: outcome [16] | outcome [2] | outcome [3] | Potency [5] | Potency [7] | outcome [8] | Potency [9] | outcome [11] | Potency [12] | Potency [13] | Potency [14] | Potency [15] | outcome [20]

O=S(=O)(c1cccc2cnccc12)N1CCCNCC1
inactive: outcome [16] | outcome [2] | Potency [4] | Potency [5] | outcome [6] | outcome [8] | Potency [9] | outcome [11] | Potency [12] | Potency [13] | Potency [14] | Potency [15] | outcome [20]

N#CCN(CC#N)CCN(CC#N)CC#N
inactive: outcome [16] | outcome [2] | Potency [5] | outcome [6] | Potency [7] | outcome [8] | Potency [9] | Potency [10] | outcome [11] | Potency [12] | Potency [13] | Potency [17] | Potency [14] | outcome [20]
